Pin1 inh: qHTS Assay to Find Inhibitors of Pin1 | Peptidyl-prolyl cis-trans isomerase NIMA-interacting 1 (Homo sapiens), Q13526 | Pin1 FP peptide displacement, HiFluor488, 10 min | Potency, µM (series often up to 115 µM), usual class: inhibitors | hit rate 0.009% among 390,000; active means well fitted inhibition curve with a large enough effect in the polarisation, with a control signal flat, not every such curve was filed as active; inconclusive means small, poorly fitted or top-dose-only effect, or effect the other way, or a change in a side signal; inactive means no such curve, though single readings can be large or run the other way; the % refers to the polarisation
Target sequence (Q13526 whole entry, looked up): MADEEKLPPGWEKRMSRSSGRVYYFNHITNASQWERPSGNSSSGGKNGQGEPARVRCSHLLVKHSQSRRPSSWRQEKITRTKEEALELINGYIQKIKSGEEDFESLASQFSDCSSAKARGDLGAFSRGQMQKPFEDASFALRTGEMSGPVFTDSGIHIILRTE
ASM inhibitor: Inhibitors of Secretory Acid Sphingomyelinase (S-ASM): qHTS. Potency, µM (highest dose often 57.5 µM), hits mostly inhibitors. AID 504937, 2011. hit rate 0.006% among 340,000. placental ASM, HMU-PC fluorogenic substrate, 60 min
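Human placenta-derived ASM enzyme was preincubated with compound for 10 minutes at room temperature, then given fluorogenic substrate HMU-PC0 (9 uM final) for 60 minutes at 37 °C; a pH 10 stop preceded fluorescence reading at Ex 386/Em 447 nm.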
Tb PFK block: qHTS Assay to Find Inhibitors of T. brucei phosphofructokinase. ATP-dependent 6-phosphofructokinase (Trypanosoma brucei brucei), O15648. T. brucei PFK, ADP-Glo luminescence. Potency, µM (doses to about 57.5 µM), hits mostly inhibitors. hit rate 0.17% among 330,000. AID 485367, 2010; further: nearly all actives have a fitted effect of over 60% in size
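Compounds were pin-transferred as a titration series up to 57 uM into substrate buffer (0.5 mM F6P, 0.1 mM ATP, pH 8.0), then 1.25 nM PFK was added and reactions ran 45 min before ADP-Glo detection.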
VDR inh: Inhibitors of the vitamin D receptor (VDR): qHTS; VDR-SRC2-3 peptide fluorescence polarization, 2 h; Potency, µM, usual class: inhibitors; hit rate 0.93% among 400,000; AID 504847, 2011
Target sequence (P11473 whole entry, looked up): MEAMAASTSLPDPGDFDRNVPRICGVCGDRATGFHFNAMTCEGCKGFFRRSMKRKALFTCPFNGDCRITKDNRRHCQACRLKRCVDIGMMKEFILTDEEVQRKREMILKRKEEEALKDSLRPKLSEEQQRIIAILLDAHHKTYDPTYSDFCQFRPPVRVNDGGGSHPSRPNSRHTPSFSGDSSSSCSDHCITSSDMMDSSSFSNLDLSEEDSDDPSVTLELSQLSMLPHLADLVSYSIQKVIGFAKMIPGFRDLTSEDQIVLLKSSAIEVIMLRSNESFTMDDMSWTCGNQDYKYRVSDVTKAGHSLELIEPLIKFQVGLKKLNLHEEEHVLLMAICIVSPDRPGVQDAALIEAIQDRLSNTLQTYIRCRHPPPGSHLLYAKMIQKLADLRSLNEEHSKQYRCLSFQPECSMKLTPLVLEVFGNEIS
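VDR–SRC2-3 interaction, FP format. Cmpds 23 nl via pintool, brief spin, 2 h ambient incubation.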
TDP1 inh: qHTS Assay for Inhibitors of Tyrosyl-DNA Phosphodiesterase (TDP1) | hit rate 0.28% among 350,000 | recombinant TDP1, AlphaScreen DNA substrate cleavage | Tyrosyl-DNA phosphodiesterase 1 (Homo sapiens), Q9NUW8 | Potency, µM (titrated, usually from 130 µM), actives largely listed as inhibitors; further: nearly all actives have a fitted effect of over 40% in size
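Compounds were preincubated with Tdp1 (1 nM final) for 15 min at room temperature before substrate (15 nM final) started a 5 min reaction; beads (10 ug/ml final) were then added for 10 min before AlphaScreen detection.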
PLK1 PBD inh: qHTS for Inhibitors of PLK1-PDB (polo-like kinase 1 - polo-box domain): Primary Screen; Serine/threonine-protein kinase PLK1 (Homo sapiens), P53350; Plk1 PBD binding of FITC phosphopeptide, fluorescence polarization; Potency, µM, hits mostly inhibitors; hit rate 2.8% among 360,000; AID 720504, 2013; further: series mostly up to about 57 µM; nearly all actives have a fitted effect of over 65% in size
Each line names hits and unclear results; the compound was inactive in the other large screens; ! = a repeat was not active. The list is not random: actives were taken first. Their share in the collection is about 3.1%. Unless noted, the call rests on the fitted dose curve; in most records, active means well fitted curve in the direction sought with a large enough effect; inconclusive means small, poorly fitted or top-dose-only effect, or another doubt; inactive means no such curve, though single readings can be large; an effect the other way counts as inactive or inconclusive.

Clc1ccc(NC2(c3nnnn3C3CCCCC3)CCCCC2)cc1	VDR inh inconclusive, PLK1 PBD inh 27µM
COCCn1cc(C(=S)N2CCCCC2)c2ccccc21	none
O=C(O)Cn1nc(-c2ccc(F)cc2)oc1=O	VDR inh inconclusive, PLK1 PBD inh 24µM
O=C1N(c2ccccc2)CCN1c1ccccc1	none (no result: TDP1 inh)
NC(=O)SCC(=O)Nc1ccc(Cl)cc1	Tb PFK block inconclusive, VDR inh 28µM
COC(=O)c1sc(-c2ccccc2)cc1NC(=O)Nc1ccc(F)cc1	none (no result: ASM inhibitor, Tb PFK block, PLK1 PBD inh)
CCCCn1nnnc1NCc1ccc(N2CCCC2)cc1	none
Cc1onc(-c2ccccc2Cl)c1C(=O)N1CC(C)OC(C)C1 (stereo unspecified)	VDR inh inconclusive, PLK1 PBD inh 30µM
Cc1ccc(Cn2c(CNC(=O)Cc3cccc([N+](=O)[O-])c3)nc3cccnc32)cc1	none (no result: ASM inhibitor, Tb PFK block, PLK1 PBD inh)
COc1ccccc1/C=C/C(=O)c1ccccc1	VDR inh 79µM
Cc1ccc(S(=O)(=O)Nc2cccc3ncccc23)cc1	PLK1 PBD inh inconclusive (no result: TDP1 inh)
CC1(C)Cc2c(sc(NC(=O)C(=O)N3CCCC3)c2C(N)=O)CO1	PLK1 PBD inh 24µM
CC(C)CCN1C(=O)c2ccc(C(=O)Nc3ccc(Br)cc3C(=O)O)cc2C1=O	Pin1 inh inconclusive, VDR inh 79µM, PLK1 PBD inh inconclusive
CCN1C(=O)OC2(CCCCC2)C1(C)O (stereo unspecified)	none (no result: Pin1 inh, ASM inhibitor, VDR inh, PLK1 PBD inh)
Cc1nn(-c2ccccc2)c2c1C(c1cccs1)C(C#N)=C(N)O2 (stereo unspecified)	Tb PFK block inconclusive, PLK1 PBD inh inconclusive
CCC(NC(C)C)C(O)c1ccc(O)c(O)c1 (stereo unspecified)	VDR inh 50µM!
O=C(Nc1cccc(Cl)c1)c1ccc2nc(Cc3ccccc3)oc2c1	none (no result: ASM inhibitor, Tb PFK block, PLK1 PBD inh)
CCOC(=O)COc1ccc(/C=C2/C(=O)NN(c3ccc(F)cc3)C2=O)cc1OC	Pin1 inh inconclusive, PLK1 PBD inh 27µM (no result: TDP1 inh)
Oc1ccc(CNc2ccc(F)cc2)c2cccnc12	Pin1 inh inconclusive, VDR inh inconclusive, PLK1 PBD inh 3.4µM
O=C(/C=C/c1ccccc1O)c1ccccc1	VDR inh 28µM (no result: Tb PFK block, TDP1 inh)
CCOC(=O)CCP(=O)(O)C(O)c1ccccc1 (stereo unspecified)	PLK1 PBD inh 24µM
Cc1sc2nc(-c3cccnc3)[nH]c(=O)c2c1-c1ccccc1	PLK1 PBD inh 12µM
Cc1ccc(OCc2ccoc2C(=O)O)cc1C	TDP1 inh 50.1µM, PLK1 PBD inh inconclusive
CC(C)Sc1nnc2c3ccccc3n(C)c2n1	none (no result: ASM inhibitor, Tb PFK block, TDP1 inh, PLK1 PBD inh)
CC(C)CN(C(=O)CSc1nnc2c(Cl)cc(C(F)(F)F)cn12)C1CCS(=O)(=O)C1 (stereo unspecified)	PLK1 PBD inh 27µM
CO[C@@H]1[C@@H](OC2OC(C)C(OC3CC(C)(O)C(OC(=O)CC(C)C)C(C)O3)C(N(C)C)C2O)[C@@H](CC=O)C[C@@H](C)C(=O)/C=C\C2O[C@H]2C[C@@H](C)OC(=O)C[C@H]1OC(C)=O (stereo partly specified)	none (no result: Pin1 inh, ASM inhibitor, Tb PFK block, TDP1 inh, PLK1 PBD inh)
NC(=O)C1CCN(c2ncc(-c3ccc4c(c3)OCCO4)s2)CC1	none (no result: ASM inhibitor, Tb PFK block, VDR inh, TDP1 inh, PLK1 PBD inh)
COc1ccc2nc(SCC(=O)Nc3cc(OC)c(OC)cc3C(=O)O)c(C)cc2c1	Pin1 inh inconclusive, PLK1 PBD inh 29.9µM
COC(=O)C[C@H]1c2ccccc2C2=C(C[C@@H](C)[C@H]3C(=O)NC(=O)[C@@H]23)N1C(=O)OC	none (no result: Pin1 inh, ASM inhibitor, Tb PFK block, VDR inh, PLK1 PBD inh)
COc1cccc(CNC(=O)C2CCN(S(=O)(=O)c3ccc(C)cc3)CC2)c1	none (no result: TDP1 inh)
COc1ccc(NC(=O)c2cccc(N3C(=O)NC4CC3(C)Oc3ccccc34)c2)cc1 (stereo unspecified)	none
Cc1ccc(C(=O)O/N=C(\N)c2cccc([N+](=O)[O-])c2)cc1	none
COC(=O)c1ccc(OC(=O)CS(=O)c2ccccc2[N+](=O)[O-])cc1 (stereo unspecified)	PLK1 PBD inh inconclusive (no result: TDP1 inh)
COC(=O)c1ccccc1NC(=O)c1ccc2nc(Cc3ccccc3)oc2c1	none (no result: ASM inhibitor, Tb PFK block, PLK1 PBD inh)
O=S1(=O)N=C(Oc2cccc(-c3ccccc3)c2)c2ccccc21	none (no result: ASM inhibitor, Tb PFK block, VDR inh, PLK1 PBD inh)
O=C(CCCn1c(=O)c2cccn2c2ccccc21)NCCc1ccc(Cl)cc1	none (no result: ASM inhibitor, Tb PFK block, PLK1 PBD inh)
CC(=O)Nc1cccc(S(=O)(=O)N2CCCN(S(=O)(=O)c3ccc4c(c3)OCCO4)CC2)c1	none (no result: ASM inhibitor, Tb PFK block, VDR inh, PLK1 PBD inh)
Cc1nn(-c2ccccc2)c2c1C(c1ccco1)C(C#N)=C(N)O2 (stereo unspecified)	PLK1 PBD inh 27µM
Nc1ccccc1[N+](=O)[O-]	none (no result: Pin1 inh, ASM inhibitor, Tb PFK block, VDR inh, PLK1 PBD inh)
Nc1ccc(N2CCOCC2)c(Cl)c1	PLK1 PBD inh 24µM
CN1N=C(C(=O)N2CCc3c([nH]c4ccccc34)C2c2ccccc2Cl)CCC1=O (stereo unspecified)	PLK1 PBD inh 27µM
Cc1ccc(Cn2c(-c3ccccc3)nc3ccccc32)cc1	none (no result: ASM inhibitor, Tb PFK block, PLK1 PBD inh)
S=c1[nH]nc2n1CCCN2	PLK1 PBD inh 30µM
Cc1[nH][nH]c(=O)c1C(c1ccc(-c2cccc(C(=O)O)c2)o1)c1c(C)[nH][nH]c1=O	Pin1 inh inconclusive, VDR inh inconclusive, TDP1 inh 8.91µM, PLK1 PBD inh inconclusive
CC1=CC(=NOC(=O)c2cccc([N+](=O)[O-])c2)C=C(C)C1=O	VDR inh inconclusive, PLK1 PBD inh 6.7µM
O=C(O)c1ccc(N/N=C/c2ccc(OC(=O)c3cccc(Cl)c3)cc2)cc1	Pin1 inh inconclusive, PLK1 PBD inh 21µM (no result: TDP1 inh)

Screens as filed in PubChem.
